# PubChem BioAssay
# The source made the active and inactive calls.
# Assays:
# [1] = binders of probe aFSTL3 on microarray, primary screen, stem cell growth factor project, biochemical, small-molecule microarray, fluorescence 635/667 (AID 1064); details: higher = more signal;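 further: measures binding of the biotinylated anti-FSTL3 antibody to printed compounds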
# [2] = binders from COS7 lysate, DM2A8 probe, primary screen, torsin A project, cell lysate, small-molecule microarray, fluorescence 635/667 (AID 1065); details: higher = more signal, COS7 lysate expressing mutant human TOR1A
# [3] = binders of probe aFGF2 on microarray, primary screen, stem cell growth factor project, biochemical, small-molecule microarray, fluorescence 635/667 (AID 1067); details: higher = more signal;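 further: measures binding of biotinylated aFGF2 protein to printed compounds on slides; z-score merges feature fluorescence and signal-to-noise across triplicate slides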
# [4] = binders of probe aFGF10 on microarray, primary screen, stem cell growth factor project, biochemical, small-molecule microarray, fluorescence 635/667 (AID 1071); details: higher = more signal;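 further: score merges 667 nm spot intensity and signal to noise from triplicate slides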
# [5] = biological target: Neurogenic locus notch homolog protein 2 (Homo sapiens) (UniProt Q04721); assay: Notch2 binders on small-molecule microarrays, primary screen, biochemical, small-molecule microarray, 635 nm fluorescence, stem cell growth factors (AID 1073); details: Notch2 binding, higher = more signal
# Neurogenic locus notch homolog protein 2 (Homo sapiens), sequence (Q04721 whole entry, looked up, canonical isoform): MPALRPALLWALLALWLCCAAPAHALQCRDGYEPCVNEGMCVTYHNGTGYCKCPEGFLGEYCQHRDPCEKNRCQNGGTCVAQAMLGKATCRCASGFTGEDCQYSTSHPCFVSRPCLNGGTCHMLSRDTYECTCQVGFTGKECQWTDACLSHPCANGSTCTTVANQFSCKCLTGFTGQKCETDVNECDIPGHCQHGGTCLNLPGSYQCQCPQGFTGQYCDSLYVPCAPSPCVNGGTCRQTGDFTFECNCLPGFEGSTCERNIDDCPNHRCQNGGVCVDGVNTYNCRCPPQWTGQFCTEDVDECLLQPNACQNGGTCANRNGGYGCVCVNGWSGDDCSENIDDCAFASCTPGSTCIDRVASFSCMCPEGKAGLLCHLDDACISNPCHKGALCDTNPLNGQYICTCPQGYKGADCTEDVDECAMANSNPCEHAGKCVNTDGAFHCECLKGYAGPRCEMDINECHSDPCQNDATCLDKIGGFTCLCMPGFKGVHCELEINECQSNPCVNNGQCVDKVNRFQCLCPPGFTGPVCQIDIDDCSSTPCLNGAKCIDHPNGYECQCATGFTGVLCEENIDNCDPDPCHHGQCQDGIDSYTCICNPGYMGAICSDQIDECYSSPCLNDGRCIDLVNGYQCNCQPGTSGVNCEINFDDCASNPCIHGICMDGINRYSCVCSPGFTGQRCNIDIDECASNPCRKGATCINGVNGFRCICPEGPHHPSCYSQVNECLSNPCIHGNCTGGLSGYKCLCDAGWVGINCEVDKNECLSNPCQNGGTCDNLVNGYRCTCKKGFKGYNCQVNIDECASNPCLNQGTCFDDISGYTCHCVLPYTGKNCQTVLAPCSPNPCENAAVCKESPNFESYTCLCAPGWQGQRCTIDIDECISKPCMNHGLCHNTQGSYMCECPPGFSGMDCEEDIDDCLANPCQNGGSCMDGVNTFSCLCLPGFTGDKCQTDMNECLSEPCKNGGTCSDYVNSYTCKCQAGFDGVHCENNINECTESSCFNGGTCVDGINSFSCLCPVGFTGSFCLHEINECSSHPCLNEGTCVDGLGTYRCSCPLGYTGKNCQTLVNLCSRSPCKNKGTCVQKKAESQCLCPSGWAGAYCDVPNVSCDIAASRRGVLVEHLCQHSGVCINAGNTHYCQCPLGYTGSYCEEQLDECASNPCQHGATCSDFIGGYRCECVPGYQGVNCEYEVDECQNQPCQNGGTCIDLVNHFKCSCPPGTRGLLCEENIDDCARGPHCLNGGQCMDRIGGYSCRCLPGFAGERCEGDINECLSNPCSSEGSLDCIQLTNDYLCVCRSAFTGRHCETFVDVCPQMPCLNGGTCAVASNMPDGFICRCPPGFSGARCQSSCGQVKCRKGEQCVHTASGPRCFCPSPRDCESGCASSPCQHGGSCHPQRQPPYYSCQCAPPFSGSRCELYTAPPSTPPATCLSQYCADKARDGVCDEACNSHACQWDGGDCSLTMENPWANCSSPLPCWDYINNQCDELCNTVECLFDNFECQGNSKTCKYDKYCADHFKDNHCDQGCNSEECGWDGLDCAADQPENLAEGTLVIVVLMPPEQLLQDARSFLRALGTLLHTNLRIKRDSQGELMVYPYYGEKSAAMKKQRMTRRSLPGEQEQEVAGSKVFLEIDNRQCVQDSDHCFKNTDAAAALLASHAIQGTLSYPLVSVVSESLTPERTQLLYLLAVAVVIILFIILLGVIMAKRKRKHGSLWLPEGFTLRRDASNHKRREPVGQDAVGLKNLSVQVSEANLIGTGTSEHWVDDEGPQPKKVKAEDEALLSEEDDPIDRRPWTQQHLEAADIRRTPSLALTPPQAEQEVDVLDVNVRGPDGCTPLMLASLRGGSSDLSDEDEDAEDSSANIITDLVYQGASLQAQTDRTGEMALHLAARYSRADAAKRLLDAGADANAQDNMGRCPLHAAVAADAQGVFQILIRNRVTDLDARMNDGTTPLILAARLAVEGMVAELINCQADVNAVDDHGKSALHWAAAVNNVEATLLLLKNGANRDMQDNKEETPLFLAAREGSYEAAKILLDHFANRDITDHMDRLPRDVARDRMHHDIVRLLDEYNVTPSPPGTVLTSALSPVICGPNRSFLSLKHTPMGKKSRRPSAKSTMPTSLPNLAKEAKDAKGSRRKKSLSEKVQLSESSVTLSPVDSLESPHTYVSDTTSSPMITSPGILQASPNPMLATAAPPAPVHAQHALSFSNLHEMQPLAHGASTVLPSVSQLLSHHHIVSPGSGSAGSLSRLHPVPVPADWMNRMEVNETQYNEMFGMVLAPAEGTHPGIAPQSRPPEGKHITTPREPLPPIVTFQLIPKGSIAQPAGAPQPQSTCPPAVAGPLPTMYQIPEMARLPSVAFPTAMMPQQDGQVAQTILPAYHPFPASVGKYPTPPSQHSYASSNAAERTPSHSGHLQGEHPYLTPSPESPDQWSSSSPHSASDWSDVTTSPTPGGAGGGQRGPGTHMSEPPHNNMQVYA
# [6] = biological target: Pro-neuregulin-1, membrane-bound isoform (Homo sapiens) (UniProt Q02297); assay: NRG1 binders on small-molecule microarrays, primary screen, psychiatric disease protein project, biochemical, small-molecule microarray, fluorescence 635/667 (AID 1075); details: NRG1 binding, 635 nm fluorescence, higher = more signal;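 further: score combines 667 nm spot fluorescence with signal to noise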
# Pro-neuregulin-1, membrane-bound isoform (Homo sapiens), sequence (Q02297 whole entry, looked up, the tested form may be a part, canonical isoform): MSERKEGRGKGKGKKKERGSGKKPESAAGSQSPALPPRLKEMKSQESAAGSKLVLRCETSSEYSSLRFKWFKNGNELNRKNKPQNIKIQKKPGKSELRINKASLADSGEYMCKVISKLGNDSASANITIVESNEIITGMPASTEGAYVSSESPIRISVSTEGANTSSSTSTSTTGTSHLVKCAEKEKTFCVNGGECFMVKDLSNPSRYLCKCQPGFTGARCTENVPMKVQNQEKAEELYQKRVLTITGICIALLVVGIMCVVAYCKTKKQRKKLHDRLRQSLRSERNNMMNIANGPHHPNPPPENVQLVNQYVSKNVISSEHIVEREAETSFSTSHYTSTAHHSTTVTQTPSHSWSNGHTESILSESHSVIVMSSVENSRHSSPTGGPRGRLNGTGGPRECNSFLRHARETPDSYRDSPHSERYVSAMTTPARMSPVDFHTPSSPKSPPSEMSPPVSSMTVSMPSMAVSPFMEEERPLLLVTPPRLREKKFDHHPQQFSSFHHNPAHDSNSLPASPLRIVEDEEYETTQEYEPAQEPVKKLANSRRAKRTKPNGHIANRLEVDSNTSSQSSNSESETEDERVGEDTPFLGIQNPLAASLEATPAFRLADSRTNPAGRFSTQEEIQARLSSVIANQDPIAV
# [7] = tested on: Neuregulin-1 EGF-like domain; assay: binders of neuregulin-1 EGF-like domain, primary screen, biochemical, small-molecule microarray, 635 nm fluorescence (AID 1081); details: small-molecule microarray binding, higher = more signal;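 further: binding of the protein to compounds printed on small-molecule microarray slides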
# [8] = FRG1 promoter luciferase signal modulators, primary screen, FRG1 inhibition for FSHD, cell-based, C2C12 myotubes, firefly/Renilla luciferase, luminescence (AID 1084); details: higher = more signal, called active from +8 up or from −8 down
# [9] = binders of probe aFST on microarray, primary screen, stem cell growth factor project, biochemical, small-molecule microarray, fluorescence 635/667 (AID 1086); details: higher = more signal;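 further: score merges 667 nm fluorescence with signal-to-noise of each printed compound spot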
# [10] = binders of probe aHhip on microarray, primary screen, stem cell growth factor project, biochemical, small-molecule microarray, fluorescence 635/667 (AID 1087); details: higher = more signal;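 further: score merges spot fluorescence at 667nm with spot signal to noise ratio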
# [11] = tested on: PRMT1 (protein arginine N-methyltransferase 1); assay: PRMT1 binders on small-molecule microarrays, primary screen, biochemical, small-molecule microarray, 635 nm fluorescence (AID 1088); details: small-molecule microarray binding, higher = more signal;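 further: binding of Prmt1 protein to compounds spotted on small-molecule microarray slides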
# [12] = yeast growth modulation, basal conditions, primary screen, YJM789 clinical isolate, OD600, 24 h (AID 1089);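 further: growth of clinical yeast isolate S. cerevisiae YJM 789 seeded 1000 cells per well; test concentration not given here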; details: S. cerevisiae YJM789 growth, higher = more signal, called active from +8 up or from −8 down
# [13] = fission yeast growth modulation, primary screen, strain 972, OD600, 24 h, no modulator (AID 1090);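 further: basal condition with compound alone and no growth modifier present; test concentration not given here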; details: S. pombe 972 growth, higher = more signal, called active from +8 up or from −8 down
# [14] = S. cerevisiae growth modulation with rapamycin, primary screen, strain BY4716, OD600, 96 h (AID 1091); details: higher = more signal, called active from +8 up or from −8 down; further: test concentration not given here
# [15] = biological target: Torsin-1A-interacting protein 2 (Homo sapiens) (UniProt Q8NFQ8); assay: LULL1 binders on small-molecule microarray, primary screen, cell lysate, human LULL1 lysate, 635/667 nm fluorescence (AID 1092); details: hLULL1 lysate binding, 635 nm fluorescence, higher = more signal;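 further: probe is lysate of COS7 cells overexpressing human LULL1; score merges per-feature 667 nm fluorescence with signal-to-noise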
# Torsin-1A-interacting protein 2 (Homo sapiens), sequence (Q8NFQ8 whole entry, looked up): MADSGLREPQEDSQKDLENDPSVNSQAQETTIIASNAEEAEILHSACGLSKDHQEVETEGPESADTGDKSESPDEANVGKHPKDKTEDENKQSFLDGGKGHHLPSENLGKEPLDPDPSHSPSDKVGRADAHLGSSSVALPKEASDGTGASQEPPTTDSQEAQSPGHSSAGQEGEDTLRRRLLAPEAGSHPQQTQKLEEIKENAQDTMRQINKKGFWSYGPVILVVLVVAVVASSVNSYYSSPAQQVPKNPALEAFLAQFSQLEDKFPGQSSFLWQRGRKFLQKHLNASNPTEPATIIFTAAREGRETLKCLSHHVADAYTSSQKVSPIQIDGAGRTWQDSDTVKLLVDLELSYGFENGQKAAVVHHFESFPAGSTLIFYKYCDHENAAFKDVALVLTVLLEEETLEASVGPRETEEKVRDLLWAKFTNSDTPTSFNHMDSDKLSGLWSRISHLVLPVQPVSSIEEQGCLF
# [16] = E. coli growth modulation, two-sided OD650, primary screen, E. coli filamentation project, strain DRC41, 24 h (AID 1093); details: OD650, 24 h, higher = more signal, called active from +8 up or from −8 down;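 further: MC1000 strain lacking acrAB efflux and sulA so SOS filamentation is blocked; test concentration not given here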
# [17] = small-molecule microarray binders of probe aLefty2, primary screen, biochemical, biotinylated probe, 635/667 nm fluorescence (AID 1094); details: higher = more signal;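 further: score merges spot fluorescence near 667 nm with spot signal-to-noise ratio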
# [18] = tested on: Noggin (protein binding on small-molecule microarray); assay: Noggin binders on small-molecule microarray, primary screen, biochemical, 635/667 nm fluorescence (AID 1095); details: 635 nm fluorescence, higher = more signal;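 further: score merges 667 nm feature fluorescence with signal to noise over triplicate slides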
# [19] = biological target: Neurogenic locus notch homolog protein 3 (Homo sapiens) (UniProt Q9UM47); assay: NOTCH3 binders on small-molecule microarray, primary screen, biochemical, 635/667 nm fluorescence (AID 1096); details: NOTCH3 binding, 635 nm fluorescence, higher = more signal
# [20] = small-molecule microarray binders of probe aEGFR, primary screen, biochemical, biotinylated probe, 635/667 nm fluorescence (AID 1097); details: higher = more signal;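 further: probe is a biotinylated anti-EGFR antibody binding compounds printed on slides; score combines fluorescence near 667 nm and signal to noise of each spot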
compound,measurement,setting,value
COc1ccc([C@H]2C[C@H]3C(Br)=C[C@]2(OC)C(=O)[C@]32CO2)cc1,composite z-score,[1],-0.207
same,composite z-score,[2],-0.187
same,composite z-score,[3],-0.0563
same,composite z-score,[4],1.02
same,composite z-score,[5],-0.203
same,composite z-score,[6],-0.228
same,composite z-score,[7],-0.0338
same,z-score,[8],0.926 (inactive)
same,composite z-score,[9],0.198
same,composite z-score,[10],0.0722
same,composite z-score,[11],-0.378
same,z-score,[12],-0.714 (inactive)
same,z-score,[13],-3.14 (inactive)
same,z-score,[14],-0.577 (inactive)
same,composite z-score,[15],-0.288
same,z-score,[16],-0.987 (inactive)
same,composite z-score,[17],-0.159
same,composite z-score,[18],0.145
same,composite z-score,[19],0.372
same,composite z-score,[20],-0.151
C=CC[C@]1(C(=O)N2CCCCC2)N=C(c2ccc(OCCCO)cc2)O[C@H]1c1ccccc1N=[N+]=[N-],composite z-score,[1],1.16
same,composite z-score,[2],1.11
same,composite z-score,[3],0.256
same,composite z-score,[4],0.984
same,composite z-score,[5],1.5
same,composite z-score,[6],1.67
same,composite z-score,[7],1.24
same,z-score,[8],-2.1 (inactive)
same,composite z-score,[9],1.87
same,composite z-score,[10],-0.0237
same,composite z-score,[11],1.58
same,z-score,[12],-0.534 (inactive)
same,z-score,[13],-1.18 (inactive)
same,z-score,[14],0.946 (inactive)
same,composite z-score,[15],3.44
same,z-score,[16],0.208 (inactive)
same,composite z-score,[17],0.619
same,composite z-score,[18],1.17
same,composite z-score,[19],1.08
same,composite z-score,[20],0.561
CCCCO[C@H]1C[C@H]2C(Br)=C[C@@]1(CO)C(=O)[C@]21CO1,composite z-score,[1],-0.599
same,composite z-score,[2],0.407
same,composite z-score,[3],-0.0785
same,composite z-score,[4],-0.367
same,composite z-score,[5],-0.0029
same,composite z-score,[6],-0.534
same,composite z-score,[7],-0.802
same,z-score,[8],0.715 (inactive)
same,composite z-score,[9],0.162
same,composite z-score,[10],-0.156
same,composite z-score,[11],0.638
same,z-score,[12],-1.48 (inactive)
same,z-score,[13],-2.1 (inactive)
same,z-score,[14],-1.29 (inactive)
same,composite z-score,[15],-0.0735
same,z-score,[16],2.62 (inactive)
same,composite z-score,[17],-0.341
same,composite z-score,[18],0.648
same,composite z-score,[19],0.237
same,composite z-score,[20],-0.109
N#Cc1ccc(NN2C(C(O)CCc3ccccc3)C=CC3C(=O)N(c4ccccc4)C(=O)C32)cc1 (stereo not given),composite z-score,[1],0.681
same,composite z-score,[2],0.936
same,composite z-score,[3],0.078
same,composite z-score,[4],-0.0011
same,composite z-score,[5],1.62
same,composite z-score,[6],1.17
same,composite z-score,[7],1
same,z-score,[8],-1.22 (inactive)
same,composite z-score,[9],1.02
same,composite z-score,[10],-0.177
same,composite z-score,[11],0.212
same,z-score,[12],-1.53 (inactive)
same,z-score,[13],0.222 (inactive)
same,z-score,[14],1.13 (inactive)
same,composite z-score,[15],3.01
same,z-score,[16],-1.11 (inactive)
same,composite z-score,[17],0.25
same,composite z-score,[18],-0.172
same,composite z-score,[19],1.13
same,composite z-score,[20],0.35
Cc1ccc(S(=O)(=O)N2[C@@H](c3ccccc3)C(C(=O)O)=CC[C@H]2c2ccccc2)cc1,composite z-score,[1],-0.0332
same,composite z-score,[2],-0.0906
same,composite z-score,[3],-0.0502
same,composite z-score,[4],0.693
same,composite z-score,[5],1.44
same,composite z-score,[6],1.06
same,composite z-score,[7],1.38
same,z-score,[8],-2.89 (inactive)
same,composite z-score,[9],0.273
same,composite z-score,[10],0.0854
same,composite z-score,[11],-0.116
same,z-score,[12],-0.12 (inactive)
same,z-score,[13],-0.422 (inactive)
same,z-score,[14],0.0034 (inactive)
same,composite z-score,[15],3.4
same,z-score,[16],-1.76 (inactive)
same,composite z-score,[17],-0.0096
same,composite z-score,[18],-0.208
same,composite z-score,[19],0.622
same,composite z-score,[20],0.0731
